tested on: Sonic hedgehog protein (Shh); test: small-molecule binders of Shh protein, primary screen, biochemical, small-molecule microarray, 635/667 nm fluorescence (AID 1151); settings: small-molecule microarray binding, 635 nm fluorescence; higher = more signal;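 further: Shh protein binding to compounds spotted on small-molecule microarray slides; score combines spot fluorescence intensity with signal-to-noise across triplicate slides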

Row | Compound | composite z-score
1 | O=C1C2C=CC(C(O)C3CCCCC3)N(Nc3ccc([N+](=O)[O-])cc3)C2C(=O)N1c1ccccc1 (stereo not given) | -1.09
2 | C=CCNC(=O)[C@H]1[C@@H]2C(=O)O[C@@H](c3ccccc3)[C@@H](c3ccccc3)N2[C@@H](c2ccc(OCCO)cc2)[C@]12C(=O)N(C(=O)OCCOC)c1ccccc12 | 1.95
3 | O=C1C2C=CC(C(O)c3c(F)cccc3Cl)N(Nc3ccccc3)C2C(=O)N1c1ccccc1 (stereo not given) | -0.104
4 | CC(C)c1ccc(NN2C(C(O)c3cc(C(F)(F)F)cc(C(F)(F)F)c3)C=CC3C(=O)N(c4ccccc4)C(=O)C32)cc1 (stereo not given) | -0.254
5 | [N-]=[N+]=NCc1ccccc1C[C@]1(C(=O)O)N=C(c2ccc(OCCCO)cc2)O[C@H]1c1ccccc1N=[N+]=[N-] | 0.237
6 | O=C1O[C@H](c2ccccc2)[C@H](c2ccccc2)N2[C@H]1[C@@H](C(=O)NC[C@H](O)c1ccccc1)[C@]1(C(=O)Nc3ccccc31)[C@H]2c1ccc(OCCO)cc1 | 0.297
7 | COC(=O)[C@@]1(Cc2ccc(F)cc2)[C@H]2c3cc(C(=O)N4CCCC4)n(Cc4ccc(C)o4)c3C[C@H]2CN1C(=O)c1ccccc1 | -0.704
8 | COc1ccc([Si](C)(C)[C@H]2[C@H](CCn3cc([C@H](O)c4ccccc4)nn3)O[C@@]3(C(=O)N(Cc4cccc(N5CCOC5=O)c4)c4ccccc43)[C@@H]2C)cc1 | 1.5
9 | COc1ccc(CCNC(=O)[C@@]2(C)c3ccccc3C(=O)N(Cc3cc(F)cc(C(F)(F)F)c3)[C@H]2c2ccc(CO)cc2)cc1 | -0.0895
10 | O=C1O[C@@H](c2ccccc2)[C@@H](c2ccccc2)N2[C@@H](c3ccc(OCCO)cc3)[C@]3(C(=O)Nc4ccccc43)[C@@H](C(=O)NC[C@H](O)c3ccccc3)[C@H]12 | 0.95
